Results: PubChem BioAssay (NCI)
This is part of a sample that, as a whole, favours compounds with a hit. Of some 83,000 tested, about 20% had one in any assay.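 Assay: single dose, 48 h. Readout: percent growth (0 = no net growth; negative = cell death). Active: <10.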 Values without a mark were called inactive. Active and inactive are the calls of the source.

System: HL-60(TB) leukemia
Assay: NCI-60 one-dose screen, 48 h (100 = growth as untreated, 0 = no growth, -100 = all killed)
Conditions: 10 µM unless noted

Structure (SMILES)	growth
COc1ccc2[nH]c(C(=O)OCc3ccc4c(Br)cc(Br)c(O)c4n3)cc2c1	-32.7% (active)
CCN1CCN(c2cc(C(=O)Nc3cccc(Nc4ccc5c(OC)cccc5n4)c3)cc(C(F)(F)F)c2)CC1	62.6%
Cc1c(Cl)cccc1NC(=O)CN1CCOCC1	81.7%
O=C(c1cccs1)c1ccccc1Cc1ccccc1	98.8%
O=C1OCC2=C1C(c1cccc(Br)c1)c1cc3c(cc1N2CCO)CCC3 (stereo not given)	-25.5% (active)
CCN1C(=O)N(CC)C2C1NN=c1s/c(=C3\C(=O)N(CCc4ccccc4)c4ccccc43)c(=O)n12 (stereo not given)	-46.1% (active)
CCOC(=O)c1sc(-c2ccc(OS(=O)(=O)C[C@]34CCC(CC3=O)C4(C)C)c(C=O)c2)nc1C	-5% (active)
CCC(=O)c1ccc(O)c(OC)c1	102%
Cc1ccc(-c2nc(SCC(=O)c3ccc(C#N)cc3)[nH]c(=O)c2C#N)cc1	94.2%
COC(=O)[C@@H]1[C@H](O)[C@H](C)[C@H](O)[C@@](C)(O)/C=C\C=C(C)C(=O)Nc2c(C)c(OC(C)=O)c3c(c2O)C(=O)C(C)=C2OCOC(=C23)C(C)=C[C@@](C)(O)[C@H](O)[C@@H](C)[C@H]1OC(C)=O	71.2%
COc1ccc(-c2cc(-c3ccc(Nc4nc(Nc5ccc(Cl)cc5)nc(Nc5ccc(Cl)cc5)n4)cc3)nc(N)c2C#N)cc1	28.3%
Cc1ccc(S(=O)(=O)O)c(C)c1	100%
C1=Cc2ccccc2N(c2nnc(-c3ccccc3)o2)c2ccccc21	86.8%
CSc1ccc(N2C(=N)C(=S)N(c3ccc(C)cc3)C2=O)cc1	101%
CC(=O)N1C/C(=C/c2ccc(Cl)cc2)C(=O)/C(=C/c2ccc(Cl)cc2)C1	4.97% (active)
O=C(Nc1nc2ccc(OC(F)(F)F)cc2s1)c1ccc(F)cc1	14.3%
c1ccc(CNCCNCc2ccccc2)cc1	105%
COc1ccc(C)c2sc(N(Cc3cccnc3)C(=O)c3ccc(C#N)cc3)nc12	-6.46% (active)
COc1cc2c(cc1-c1c(C)noc1C)ncc1nc(C3CCCC3)n([C@H](C)COC(F)F)c12	27.8%
Fc1ccc(Nc2ccc3c(OCCCN4CCOCC4)cccc3n2)cc1F	85.3%

Structure (SMILES)	growth
CC1(C)CC[C@]2(CO)CC[C@]3(C)[C@H](CC[C@@H]4[C@@]5(C)CCCNC(C)(C)[C@@H]5CC[C@]43C)[C@H]2[C@H]1O	57.8%
COc1cnc2c(c1)C(=O)c1c-2n(CCCNC(C)C)c(=O)c2cc([N+](=O)[O-])ccc12	-65% (active)
O=C1OCC2=C1C(c1cccc(Cl)c1)c1cc3c(cc1N2CCO)CCC3 (stereo not given)	-26.3% (active)
O=C1C=CC(=O)c2c(O)c(CO)c(CO)c(O)c21	64.2%
CCOC(=O)c1cc(C(=O)c2ccc(OC)c(OC)c2)n2c1ccc1ccc3cccnc3c12	3.73% (active)
Cc1c(C)c2c(c(C)c1OC(=O)CCC(=O)[O-])CCC(C)(CCCCCCCCCCC[P+](c1ccccc1)(c1ccccc1)c1ccccc1)O2 (stereo not given)	-35.2% (active)
Cc1ccc(-c2ccc(Nc3ccccc3)nn2)cc1S(N)(=O)=O	86.7%
COc1ccc(/C=C/C(=O)c2ccc3cc(OC)c(OC)cc3c2)cc1OC	44.7%
NNC(=O)CNc1ccc2ccccc2c1	84.8%
O=C(Nc1ccncc1)C(=O)c1cn(S(=O)(=O)c2cccc3ccccc23)c2ccccc12	64%
O=C(NC1=CC(=O)c2ccccc2C1=O)c1ccccc1	-30.8% (active)
CCOC(=O)C1=C(c2ccccc2)NC(=O)NC1CN1C(=O)c2ccccc2C1=O (stereo not given)	57.4%
O=C(Nc1ccc(Cl)cc1)c1cc2cc(F)ccc2cc1O	-4.75% (active)
C=C1C(=O)O[C@H]2[C@H]1CC/C(COC(=O)c1cc3ccccc3s1)=C\CC[C@@]1(C)O[C@@H]21	-33.8% (active)
N=C(N)SCc1cccc2c(CSC(=N)N)cccc12	93.4%
O=C(NC1CC1)c1ccc(-c2nc3ccc4[nH]ncc4c3c3c2CCCC3)cc1	28.6%
COc1cc2oc(-c3cccc(C(=O)Nc4ccc5c(c4)OCO5)c3)cc(=O)c2c(O)c1OC	94.3%
CNC(=O)c1cc(Oc2ccc(NC(=O)Nc3ccc(Cl)c(OC4CCCCC4)c3)c(F)c2)ccn1	82.9%
COc1ccc(/C=C2\CCCC3=C2NC(C)=NC3c2ccc(OC)c(OC)c2)cc1OC (stereo not given)	-6.62% (active)
CC(=O)Nc1ccc(CC#N)cc1Br	123%
